LRH-1 inv ag – LRH-1 (NR5A2) inverse agonists, primary screen, cell-based, luminescence, HEK293T, StAR-luciferase reporter. inhibition, % at 3.6 µM. LRH-1 transfected, 24 h. actives 0.13% (n = 360,000). Nuclear receptor subfamily 5 group A member 2 (Homo sapiens), O00482;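 active = inhibition above the mean inhibition of all tested compounds plus 3 SD, cut at about 73% in these data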;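 note: 0% = DMSO wells and 100% = reporter-only cells lacking LRH-1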
SRC2 inh – inhibition of GAL4-SRC2 driven luciferase reporter, primary screen, SRC2 inhibitor project, cell-based, luminescence. Nuclear receptor coactivator 2 (Homo sapiens), Q15596. inhibition, % at 9 µM. actives 0.17% (n = 370,000). HEK293 GAL4-SRC2 luciferase reporter;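 active = inhibition above the mean inhibition of all tested compounds plus 3 SD, set per campaign, cut at about 52% in these data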;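 note: 0% = DMSO treated cells and 100% = cells given Gossypol at 36 µM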
Gli-Sufu antag – Gli-Sufu pathway antagonists, primary screen, luciferase luminescence, Sufu-KO-LIGHT cells, uHTS. Sufu-KO-LIGHT fibroblasts, Gli luciferase reporter luminescence. inhibition, % at 5 µM. actives 0.74% (n = 340,000). AID 588413, 2011;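 active = inhibition above about 55%, limit read from the data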;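 note: 0% = DMSO-treated cells and 100% = wells with medium but no cells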
NCOA3 inh – SRC3 coactivator transcriptional activity inhibitors, primary screen, cell-based, luminescence. Nuclear receptor coactivator 3 (Homo sapiens), Q9Y6Q9. HEK293 GAL4-SRC3 luciferase reporter. inhibition, % at 3.6 µM. actives 0.17% (n = 360,000). AID 588352, 2011;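 active = inhibition above a per-campaign cutoff, the mean of all compounds plus 3 SD, cut at about 60% in these data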;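 note: 0% = DMSO-treated cells and 100% = gossypol-treated cells at 36 µM; higher means less SRC3-driven luciferase light from the GAL4 reporter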
Target sequence (Q9Y6Q9 whole entry, looked up, the tested form may be a part): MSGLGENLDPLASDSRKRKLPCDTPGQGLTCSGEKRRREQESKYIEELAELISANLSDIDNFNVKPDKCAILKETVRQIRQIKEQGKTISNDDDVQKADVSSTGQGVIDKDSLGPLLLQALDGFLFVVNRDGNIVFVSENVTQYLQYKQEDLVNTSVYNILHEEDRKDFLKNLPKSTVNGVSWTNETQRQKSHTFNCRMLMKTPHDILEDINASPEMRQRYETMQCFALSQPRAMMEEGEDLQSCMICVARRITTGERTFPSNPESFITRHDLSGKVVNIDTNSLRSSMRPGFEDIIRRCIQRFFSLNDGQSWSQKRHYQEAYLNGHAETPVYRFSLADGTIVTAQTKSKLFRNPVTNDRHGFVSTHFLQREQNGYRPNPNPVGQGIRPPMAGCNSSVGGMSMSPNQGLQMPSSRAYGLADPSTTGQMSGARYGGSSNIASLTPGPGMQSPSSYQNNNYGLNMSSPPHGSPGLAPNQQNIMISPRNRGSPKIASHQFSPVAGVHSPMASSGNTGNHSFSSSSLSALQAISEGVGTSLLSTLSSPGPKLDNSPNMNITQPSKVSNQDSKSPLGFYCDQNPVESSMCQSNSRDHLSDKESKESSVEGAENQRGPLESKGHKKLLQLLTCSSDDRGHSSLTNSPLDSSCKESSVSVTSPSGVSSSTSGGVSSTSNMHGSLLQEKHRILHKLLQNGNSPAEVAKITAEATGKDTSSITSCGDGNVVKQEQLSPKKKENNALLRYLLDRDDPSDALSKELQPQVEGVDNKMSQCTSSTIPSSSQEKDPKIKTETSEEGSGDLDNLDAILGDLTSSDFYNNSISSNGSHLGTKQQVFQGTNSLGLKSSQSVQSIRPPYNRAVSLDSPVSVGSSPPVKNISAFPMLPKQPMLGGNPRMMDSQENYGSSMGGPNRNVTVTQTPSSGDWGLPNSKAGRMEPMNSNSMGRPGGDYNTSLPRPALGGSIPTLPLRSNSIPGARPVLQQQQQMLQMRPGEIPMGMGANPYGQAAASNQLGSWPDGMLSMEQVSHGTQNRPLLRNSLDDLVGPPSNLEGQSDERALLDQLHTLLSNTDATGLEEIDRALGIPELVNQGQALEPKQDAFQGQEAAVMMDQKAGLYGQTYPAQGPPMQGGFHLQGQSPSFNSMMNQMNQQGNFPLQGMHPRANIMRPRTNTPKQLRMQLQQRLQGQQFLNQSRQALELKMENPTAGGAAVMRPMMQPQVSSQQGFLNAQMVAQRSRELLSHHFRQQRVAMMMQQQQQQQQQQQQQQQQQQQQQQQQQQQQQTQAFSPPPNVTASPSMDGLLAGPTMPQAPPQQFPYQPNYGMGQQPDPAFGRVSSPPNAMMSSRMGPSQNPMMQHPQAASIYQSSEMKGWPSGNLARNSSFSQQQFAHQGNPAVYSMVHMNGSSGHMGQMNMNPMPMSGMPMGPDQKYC
NCOA1 inh – SRC1 coactivator transcriptional activity inhibitors, primary screen, cell-based, luminescence; inhibition, % at 3.6 µM; HEK293 GAL4-SRC1 luciferase reporter; Nuclear receptor coactivator 1 (Homo sapiens), Q15788; actives 0.12% (n = 360,000); AID 588354, 2011;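 active = inhibition above the campaign mean plus 3 SD, with each screening campaign given its own cutoff, cut at about 60% in these data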;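 note: 0% = DMSO treated cells and 100% = gossypol at 36 µM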
NR2F2 inh – NR2F2 transcriptional activity inhibitors, primary screen, cell-based, luciferase reporter, HEK293T, luminescence. COUP transcription factor 2 (Homo sapiens), P24468. HEK293T NGFI-A luciferase reporter. inhibition, % at 8.6 µM. actives 0.7% (n = 370,000);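 active = inhibition above a per-plate cutoff, mean inhibition of test wells between control levels plus 3 SD, cut at about 38% in these data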;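 note: cells cotransfected with COUP-TFII expression vector driving the NGFI-A reporter; 0% = median of COUP-TF2 test wells and 100% = reporter-only cells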
Gli antag conf – Gli-SUFU pathway antagonists, confirmation, single concentration, luciferase luminescence, Sufu-KO-LIGHT cells. Gli luciferase reporter. shares compounds with Gli-Sufu antag. AID 602428, 2012. inhibition, % at 5 µM. actives 40% (n = 2,500);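 active = mean inhibition at 5 µM reaching about 45%, limit read from the data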;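 note: plate controls were DMSO-treated cells for no effect and wells lacking cells for full effect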
Gli cytotox – cytotoxicity in Sufu-KO-LIGHT cells, confirmation, cytotoxicity control for Gli-SUFU antagonist project, cell-based, ATP luminescence, single concentration; shares compounds with Gli-Sufu antag; actives 32% (n = 2,500); AID 651994, 2013; cytotoxicity, % at 5 µM;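 active = mean cytotoxicity at 5 µM above about 25%, limit read from the data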;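 note: cells exposed to compound overnight for roughly 16 to 18 hours; plate controls were DMSO wells with cells for no effect and medium without cells for full effect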
Wnt3a counter – Wnt3a reporter signal inhibition, confirmation, counter-screen for Gli-SUFU antagonist project, Wnt-LIGHT cells, luminescence, single concentration; shares compounds with Gli-Sufu antag; Wnt3a-driven luciferase reporter; inhibition, % at 6.25 µM; actives 20% (n = 2,500); AID 651995, 2013;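 active = mean inhibition above about 25%, limit read from the data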
Numbers without * were called inactive; x = no result shown. Most compounds without a hit are left out; they make up all but 1.3% or so of the library.

SMILES	LRH-1 inv ag	SRC2 inh	Gli-Sufu antag	NCOA3 inh	NCOA1 inh	NR2F2 inh	Gli antag conf	Gli cytotox	Wnt3a counter
CC(=NNC(=S)N1CC2CCC(CC2)C1)c1ccccn1	49	22	x	53	26	-2	x	x	x
Cc1ccc(S(=O)(=O)Nc2ccc(NC(=O)Nc3cccc(C(F)(F)F)c3)cc2)cc1	12	12	-1	19	2	-1	x	x	x
CC(=O)Nc1ccc(S(=O)(=O)NCc2ccncc2)cc1	-4	27	56*	9	-3	17	42	15	17
Cc1cc(C(=O)O[C@H]2CCC[C@@]3(C(=O)N(Cc4ccccc4)c4ccccc43)[C@H]2NC(=O)CCc2ccccc2)no1	x	2	x	x	x	15	x	x	x
COc1ccc(S[C@]2(C(=O)N3CCN(c4ncccn4)CC3)CC(=O)N(C(=O)c3ccccc3)[C@@H]2c2ccc(OC)cc2)cc1	x	-4	x	x	x	7	x	x	x
Cc1cccc(NC(=O)NCCc2c[nH]c3ccccc23)c1	-2	2	60*	-3	2	-10	6	11	-14
CCOC(=O)N1CCN(C(=O)C[C@H]2C[C@@]3(C(=O)OC)C(=C[C@H](C(C)C)O[C@@H]3C3CC3)N(Cc3cccc4ccccc34)C2=O)CC1	x	8	x	x	x	10	x	x	x
COc1ccc(OC)c(C(=O)NC(CC(N)=O)c2ccc(NCCN3CCOCC3)c([N+](=O)[O-])c2)c1 (stereo unspecified)	6	4	94*	0	2	8	11	9	-23
Cn1c(SCC(=O)N2CCCC2)nc2ccccc21	8	-7	-4	-3	2	0	x	x	x
COc1ccc(OCC(O)CNC(C)c2ccccc2)cc1 (stereo unspecified)	6	-4	6	-7	-10	16	x	x	x
COc1ccc(-c2c[n+](CC(=O)c3cccs3)c3n2CCC3)cc1	11	4	6	6	12	-4	x	x	x
c1ccc(C[n+]2cccc(-c3ccccc3)c2)cc1	5	-8	57*	11	22	-6	57*	15	10
Cc1ccccc1NC(=O)CSc1nc2cc3c(cc2cc1C)CCC3	8	9	54	4	14	10	40	29*	-41
CC(NC(=O)Nc1nnc(C(F)(F)F)s1)(C(F)(F)F)C(F)(F)F	90*	22	-7	84*	59	45*	x	x	x
CCCCN(CCCC)c1nc(OC)nc(-n2nnc(C(C)=O)c2C)n1	16	10	52	18	-11	6	23	27*	-31
CN1/C(=C/c2cccc[n+]2CCO)Sc2ccccc21	-5	-39	13	-5	7	11	x	x	x
CCCN(CCC)CCNC(=O)c1cc2c(=O)n(C)c3ccccc3c2n1C	-24	-28	63*	12	-9	-8	38	8	-71
CCOC(=O)Cn1cc(CN2C(C(=O)OC)CN(Cc3ccccc3)CCS2(=O)=O)nn1 (stereo unspecified)	x	-1	x	x	x	-1	x	x	x
CC[C@@H](CCC1CCCCC1)CN(c1ccccc1)S(C)(=O)=O	x	0	x	x	x	1	x	x	x
CCN1/C(=C/C=C/C=C/C=C/c2sc3ccccc3[n+]2CC)Sc2ccccc21	3	29	83*	14	12	-3	91*	32*	45*
Cc1ccc(-c2cc(-c3nnc(SCC(=O)Nc4ccccc4-c4ccccc4)n3N)[nH]n2)cc1	x	-27	x	x	x	-6	x	x	x
COc1ccc(CCNC(=O)c2ccc(CS(=O)(=O)c3ccc(C)cc3)o2)cc1OC	-20	14	8	-8	-30	19	x	x	x
C#Cc1ccc(NC(=O)C2(C)CCN2C(=O)C/C=C/c2ccccc2)cc1 (stereo unspecified)	2	9	x	7	6	15	x	x	x
CC(c1ccc(F)cc1)n1cc(C(=O)NCCN(C)C)nn1 (stereo unspecified)	4	-1	57*	19	0	-7	29	21	6
CCC(=O)c1cn(CC(=O)Nc2cccc(C)c2C)c2ccccc12	-2	10	73*	11	2	-5	x	x	x
SMILES	LRH-1 inv ag	SRC2 inh	Gli-Sufu antag	NCOA3 inh	NCOA1 inh	NR2F2 inh	Gli antag conf	Gli cytotox	Wnt3a counter
COC(=O)[C@]12C[C@H](CC(=O)NCc3ccccc3)C(=O)N(Cc3cccc4ccccc34)C1=C[C@H](C(C)(C)C)O[C@@H]2C	x	16	x	x	x	21	x	x	x
CC1CCN(S(=O)(=O)c2ccc(NC(=O)Cc3ccccc3)cc2)CC1	-7	17	56*	10	-30	-4	20	23	-17
O=C(CN1C(=O)c2cccc3cccc1c23)N1CCN(c2ccccc2)CC1	-2	-1	93*	0	3	9	21	5	-16
CC(C)N1CCCCC(NC(=O)c2ccc(F)cc2)C1=O (stereo unspecified)	x	-8	x	x	x	-14	x	x	x
O=C(CN1C(=O)c2ccccc2C1=O)Nc1ccccc1C(=O)NC1CCCCCC1	-20	18	99*	-10	2	-5	15	10	2
CCOC(=O)C1CCCN(C(=O)COC(=O)c2cc(=O)c3ccccc3o2)C1 (stereo unspecified)	20	-2	3	6	-3	-6	x	x	x
CCc1c(C)nc2ncnn2c1NCCc1ccc(OC)c(OC)c1	13	-9	17	-29	-1	23	x	x	x
O=C(Cc1ccc(N2CCNC2=O)cc1)N1CCCC(Nc2cccc(F)c2)C1 (stereo unspecified)	19	-13	53	-22	-14	7	17	41*	-48
O=c1c(N=Nc2ccc(O)cc2)c(-c2ccccc2)[nH]n1-c1ccc([N+](=O)[O-])cc1	22	13	53	-21	1	-14	35	11	67*
O=C(Nc1nc2ncccn2c1-c1ccc(F)c(F)c1)C1CC1	x	3	x	x	x	-19	x	x	x
Cc1ccc(S(=O)(=O)c2cccc(S(=O)(=O)N3CCOCC3)c2)cc1S(=O)(=O)N1CCOCC1	-2	7	11	4	-6	-5	x	x	x

Screens as filed in PubChem BioAssay.
